Screening results deposited in PubChem by National Center for Advancing Translational Sciences (NCATS).
HCV inh: HCV inhibition | Huh7.5.1 HCVcc-Cre infection, luciferase reporter, 44 h | actives 3.4% (n = 340,000) | Potency, µM (top dose mostly 41.8 µM), for inactives: at the top dose activity change, negative = inhibition, most hits filed as inhibitors | AID 651820; active = well fitted inhibition curve with a large enough effect; inconclusive = small, poorly fitted or top-dose-only effect, or another doubt; inactive = no such curve, though single readings can be large or run the other way; also: potency is read from the fitted curve at half-maximal effect; % is scaled to controls: 0 for no effect and ±100 for the full control effect
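A cell-based infection assay in which seeded cells (1,000 per well) receive test compound after 4 h, are inoculated with HCVcc-Cre at approximately 0.5 moi, and are incubated 44 h before luminescence detection.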
SARS PLP yeast: blocks SARS-CoV papain-like protease in a yeast assay. Potency, µM (doses to about 32.9 µM), without a hit: at the top dose activity, positive = growth rescue, most hits filed as activators. actives 0.19% (n = 330,000). S. cerevisiae expressing SARS-CoV PLpro, growth rescue; calls by dose curve; also: potency is read from the fitted curve at half-maximal effect; 0% is about no effect; nearly all actives have a fitted effect of over 55% in size
HCMV antiviral: blocks human cytomegalovirus replication; HFF cells, HCMV-luciferase reporter, 72 h; stronger effect = lower value; activity change, negative = inhibition, % at 57.5 µM; actives 4.5% (n = 410,000); AID 1259415; in the data active = activity change below about -60%; inconclusive = no clear call, values can overlap the other calls; inactive = above about -39%; also: % is scaled to controls: 0 for no effect and ±100 for the full control effect
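After 16 h attachment at 37C, HFF cells received test compound and HCMV-luciferase (1 PFU/cell); reporter luminescence read 72 h later, data normalized against buffer-only and known inhibitor Salinomycin.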
FMDV antiviral: antivirals against foot and mouth disease virus; Potency, µM (doses to about 57.9 µM), inactives show at the highest dose activity change, negative = inhibition, actives largely listed as inhibitors; FMDV antiviral cell-based qHTS; AID 1159524; actives 1.2% (n = 410,000); calls by dose curve; tested in HEK293T cells; also: read-out not given here; potency is read from the fitted curve at half-maximal effect; % is scaled to controls: 0 for no effect and ±100 for the full control effect; nearly all actives have a fitted effect of over 45% in size
Lassa entry inh: inhibitors of Lassa virus binding or cell entry | Lassa virus pseudotype entry inhibition, cell reporter | Potency, µM (doses to about 37.9 µM), without a hit: top-dose activity change, negative = inhibition, most hits filed as inhibitors | actives 1.2% (n = 300,000) | AID 540256; calls by dose curve; tested in HEK293 cells; also: potency is read from the fitted curve at half-maximal effect; % is scaled to controls: 0 for no effect and ±100 for the full control effect; nearly all actives have a fitted effect of over 50% in size
MARV entry inh: inhibitors of Marburg virus binding or cell entry. Marburg virus pseudotyped entry inhibition, cell reporter. Potency, µM (series often up to 37.8 µM), without a hit: top-dose activity change, negative = inhibition, actives largely listed as inhibitors. actives 1.8% (n = 300,000). AID 540276; calls by dose curve; tested in HEK293 cells; also: potency is read from the fitted curve at half-maximal effect; % is scaled to controls: 0 for no effect and ±100 for the full control effect
An asterisk follows results filed as active; ? = inconclusive; · = not tested or not shown; [ ] = another dose, or the depositor's remark. Most compounds without a hit are left out; they make up all but 8% or so of the library.

SMILES	HCV inh	SARS PLP yeast	HCMV antiviral	FMDV antiviral	Lassa entry inh	MARV entry inh
CC(C)(C)c1ccc(-c2nc(-c3ccncc3)no2)cc1	-21%	-21%	-70*	?	?	?
Cc1nc(C(=O)N(Cc2cc3ccc(F)cc3nc2N2CCC(O)CC2)CC2CCCO2)cs1 (stereo unspecified)	·	·	·	7%	·	·
O=C(c1ccc2c(c1)OCCO2)C1CCN(C(=O)c2ccc(F)c(F)c2)CC1	?	2%	-68*	-44%	-6%	-11%
COc1ccccc1/C=N/NC(=O)CSc1cc(C)nc2ccccc12	-28%	1%	-82*	-27%	?	?
Cc1ccc(S(=O)(=O)n2ccc3c(OCCOCCNCc4ccc(F)cc4)cccc32)cc1	?	-1%	-101*	?	?	?
Cc1ccc(-c2cc(C#N)c(=O)n(Cc3c(Cl)cccc3Cl)c2)cc1	2%	0%	-62*	15%	3%	-26%
CC(=O)Nc1ccc(NC(=O)C2Cc3c(-c4ccc(Cl)cc4)ccnc3O2)cc1 (stereo unspecified)	·	·	-9	-17%	·	·
N=c1sc2ccccc2n1-c1ccccc1	?	1%	-21	-23%	6%	-1%
Cc1cc(C)c2nc(C(F)(F)F)nc(N3CCN(C(=O)c4ccco4)CC3)c2c1	13µM*	·	?	?	-12%	0%
O=C(Nc1ccc(F)cc1)c1oc2ccccc2c1NC(=O)C1CC1	-6%	1%	-60*	-27%	·	·
CCOc1ccccc1N(CC(=O)NCCSc1ccccc1)S(=O)(=O)c1ccccc1	·	·	-12	-18%	?	·
CC(C)c1ccc(/C=C2\SC(=S)N(CCC(=O)N3CCCCC3CCO)C2=O)cc1 (stereo unspecified)	-17%	-3%	-100*	11µM*	·	·
CC(C)Cn1nc(NS(=O)(=O)c2ccccc2)c2cc3ccccc3nc21	1%	2%	8	41%	4%	6%
O=C(NC1CCCC1)c1ccc(Cl)s1	-4%	-7%	-77*	-14%	9%[46.1 µM]	-1%[46.1 µM]
CC(=O)c1sc(NC(=O)c2ccc(C(C)(C)C)cc2)nc1C	-15%	2%	52	?	?	?
CCOc1ccc(N(CC(=O)Nc2cccc(N(C)S(C)(=O)=O)c2)S(=O)(=O)c2ccccc2)cc1	?	3%	-64*	16%	?	?
Cc1cc2c(cc3c(SCc4ccc(Cl)cc4)nnc(C)n32)o1	·	·	-12	3%	21%[46.1 µM]	·
CCC(C)(C)NC(=O)Nc1cc(Cl)ccc1OC	?	3%	-61*	2%	3%	-12%
CC(C)C[C@H](NC(=O)c1nc[nH]c1C(=O)N1CCNCC1)C(=O)OC(C)(C)C	12%	-19%	-19	-8%	·	·
Cc1cccnc1C1=NOC(Cc2ccccc2)C(=O)N1Cc1ccc2c(c1)OCO2 (stereo unspecified)	·	·	-34	15%	·	·
CC(=O)Nc1cccc(-c2csc(Nc3ccc(C)cn3)n2)c1	?	-37%	9	-33%	1.8µM*	?
Oc1c(CN2CCCCC2)cc(Br)c2cccnc12	?	-40%	-102*	?	·	0%
O=C1CC[C@H](C(=O)O)N1	·	·	·	-16%	·	·
CCCCC/C=C/C1=CC(=O)C[C@H](c2ccc(OC)cc2)C1	0%	-3%	8	-7%	·	·
COc1ccc(C(=O)Nc2ccc(C)cn2)cc1S(=O)(=O)N1CCCc2ccccc21	4.5µM*	-2%	?	-23%	?	-30%
SMILES	HCV inh	SARS PLP yeast	HCMV antiviral	FMDV antiviral	Lassa entry inh	MARV entry inh
Cc1ccc(-c2nc(SCC(=O)NCC3CCCO3)c3c(=O)n(C)c(=O)n(C)c3n2)cc1 (stereo unspecified)	·	·	-14	-9%	0%[46.1 µM]	·
Cc1cc(Nc2cccc(Cl)c2)nc(-c2ccccc2O)n1	?	-2%	4	?	9%[46.1 µM]	?
CN1CCN(C(=O)CCN2C(=O)/C(=C\c3ccc(Cl)cc3)SC2=S)CC1	8%	-2%	·	-19%	·	·
Cc1nc2ccccc2c(=O)n1N(c1ccccc1)c1ccccc1	?	-1%	-68*	-18%	·	·
CN(Cc1nccs1)C(=O)c1cc(COc2cccc3cnccc23)on1	6.3µM*	-5%	-75*	?	·	·
Nc1ccc(-c2nc3c(Cl)cc(N)cc3[nH]2)cc1	?	1%	?	4µM*	11µM*	?
COc1ccc(CC2(CO)CCN(CC3=Cc4cc(Cl)ccc4OC3)CC2)cc1	4.5µM*	1%	?	?	?	?
COc1ccc(NC(=O)N2CC[C@@]3(CCCN(C(=O)c4csnn4)C3)C2)cc1	·	·	·	-15%	·	·
O=C(O)CCCCCN1C(=O)/C(=C\c2ccncc2)SC1=S	14%	-11%	-99*	-12%	-8%	4%
Cc1ccc(Oc2nc(C(F)(F)F)nc3ccccc23)cc1	-1%	?	-69*	-27%	8%	4%
O=C(NN1CCN(Cc2ccccc2Cl)CC1)c1ccc(Cl)cc1	4%	?	-61*	?	13%	-33%
CCCc1cc(C(=O)Nc2c(C)nn(Cc3ccc(Cl)c(Cl)c3)c2C)no1	·	·	-34	?	?	?
Cc1ccc(-n2c(C)c([N+](=O)[O-])c3ccc(O)c(CN(C)C)c32)cc1	?	6%	-93*	?	3%	?
O=C(Nc1ccc(N2CCOCC2)cc1)c1cc2ccccc2o1	?	-5%	8	-15%	-1%	?
COc1ccc(S(=O)(=O)NCc2ccncc2)cc1NC(=O)c1ccc(Cl)cc1	?	-1%	-63*	-6%	?	?
Cc1cccc(C(=O)Nc2cccc3cccnc23)c1	-5%	-19%	120	65%	·	·
COC(=O)[C@](O)(c1c[nH]c2ccccc12)C(F)(F)F	·	·	·	·	·	3%
COc1cc(C)ccc1OCC(=O)OCC(=O)c1[nH]c(C)c(C(C)=O)c1C	-5%	?	-5	-22%	2%	19%
CC(C)(C)N=C1NN=C(c2ccc(Cl)cc2)CS1	10µM*	6%	?	5%	·	·
COc1cc([C@@H]2C(C(C)=O)=C(O)C(=O)N2c2ccc(Br)cn2)ccc1O	·	·	·	·	·	-9%
COc1ccc(N2CCN(c3ncnc4c3cnn4-c3ccc(C)cc3C)CC2)cc1	10%	-7%	-36	?	-25%	3%
CCOc1ccc(C(=O)C(CN2CCOCC2)c2ccccc2)cc1 (stereo unspecified)	?	-115%	-99*	?	26µM*	6.5µM*
Nc1ncnc2nn(C3OC(CO)C(O)C3O)nc12 (stereo unspecified)	·	·	-14	-24%	·	·
COC(=O)C(CC(=O)c1ccc(Cl)cc1)c1ccccc1 (stereo unspecified)	3%	·	-101*	4%	?	18%
CN(C)CCN(Cc1ccco1)C(=O)c1cc2c(Cl)nc3ccccc3c2s1	10µM*	0%	?	-28%	0%	15µM*
